# Results as given in PubChem BioAssay (NCI).
# The panel holds about 83,000 compounds, 20% with a hit somewhere; the sample as a whole holds those more often.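 The endpoint reported here, percent growth, reads 100 for growth as untreated, 0 for no net growth and -100 for all cells dead.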 A number with no mark means an inactive call. Calls of active or inactive are those of the source. How the source made its calls: active means growth percent below 10; inactive means the rest.
# Experiments:
# Experiment in all cases: NCI-60 one-dose screen, 48 h (100 = growth as untreated, 0 = no growth, -100 = all killed)
# RPMI-8226 leukemia = conditions: 10 µM unless noted
# OVCAR-8 ovarian = conditions: 10 µM unless noted
# OVCAR-5 ovarian = conditions: 10 µM unless noted
# OVCAR-4 ovarian = conditions: 10 µM unless noted
# SK-OV-3 ovarian = conditions: 10 µM unless noted
# OVCAR-3 ovarian = conditions: 10 µM unless noted
# HS 578T breast = conditions: 10 µM unless noted
# NCI/ADR-RES ovarian = conditions: 10 µM unless noted
# T-47D breast = conditions: 10 µM unless noted
# BT-549 breast = conditions: 10 µM unless noted
# MDA-MB-435 melanoma = conditions: 10 µM unless noted
# SW-620 colon = conditions: 10 µM unless noted
# MCF7 breast = conditions: 10 µM
# HCC-2998 colon = conditions: 10 µM unless noted
# HCT-116 colon = conditions: 10 µM unless noted
# KM12 colon = conditions: 10 µM unless noted
# IGROV1 ovarian = conditions: 10 µM unless noted
SMILES,growth (RPMI-8226 leukemia),growth (OVCAR-8 ovarian),growth (OVCAR-5 ovarian),growth (OVCAR-4 ovarian),growth (SK-OV-3 ovarian),growth (OVCAR-3 ovarian),growth (HS 578T breast),growth (NCI/ADR-RES ovarian),growth (T-47D breast),growth (BT-549 breast),growth (MDA-MB-435 melanoma),growth (SW-620 colon),growth (MCF7 breast),growth (HCC-2998 colon),growth (HCT-116 colon),growth (KM12 colon),growth (IGROV1 ovarian)
CC(=O)O[C@@H]1/C=C/C(=O)N[C@@H](C)CCC/C=C/[C@@H]2CCC[C@H]21,87.5%,99.4%,87.8%,109%,103%,106%,133%,101%,98.6%,117%,106%,112%,98.8%,98.5%,,,
N#C/C(=C\c1c(-c2ccccc2)[nH]c2ccccc12)S(=O)(=O)c1ccccc1,-43.1% (active),43.3%,75.1%,83%,30.5%,-27.9% (active),15.9%,7.91% (active),38.9%,51.7%,7.27% (active),28.6%,14%,57%,36.8%,25.1%,
COc1cc(/C=C/C(=O)c2ccc(Cl)cc2)cc(CN2CCCCC2)c1O,50.9%,89.3%,99.7%,76.7%,,93.8%,85.4%,88.5%,79.3%,91.2%,74%,88.6%,48.1%,95.5%,82.1%,,90.5%
O=C(c1nc2ccccc2[nH]1)C1C(c2ccc([N+](=O)[O-])cc2)C2CC3CCCCC3N2[C@@]12C(=O)Nc1cc(Cl)ccc12 (stereo partly drawn),6.29% (active),35%,46.3%,20.6%,,29.6%,54.6%,29.2%,28.8%,46.9%,23%,31.6%,7.25% (active),31.6%,17.9%,,24.9%
COC(=O)/C(=C\c1c(-c2ccccc2)[nH]c2ccccc12)S(C)(=O)=O,-14.8% (active),36.7%,83.5%,63.9%,39.8%,-46% (active),-9.62% (active),-13% (active),27%,45.7%,4.05% (active),20.4%,15.6%,44.7%,,4.53% (active),
COc1ccc(-c2cn3c(C(=O)Nc4ccccc4Cl)c(-c4ccccc4)c4c3n2CCCC4)cc1,68.5%,83.6%,79.8%,74.6%,86.4%,84.1%,114%,,78.9%,86.4%,80%,82.5%,71.3%,,73.2%,82.8%,
COc1ccc(CN2CCCC(C(=O)c3ccc(C(F)(F)F)cc3)C2)c(O)c1 (stereo not drawn),11.8%,17%,55%,45.4%,26.1%,7.49% (active),25.8%,,26.1%,25.7%,-48.9% (active),13.4%,10.9%,31.8%,,,47.5%
N#CC(C#N)=Cc1c(-c2ccccc2)[nH]c2ccccc12,-24.8% (active),32.4%,75.3%,65.7%,25.3%,-27.5% (active),-1.19% (active),16.2%,38.6%,56%,7.52% (active),21.1%,15.7%,50.7%,30.4%,27.4%,
Nc1nc2c(ncn2[C@@H]2O[C@H](CS)[C@@H](O)[C@H]2O)c(=O)[nH]1,94.9%,99.2%,93.3%,99.1%,,104%,99.6%,104%,107%,100%,99.8%,96%,101%,104%,102%,,103%
O=C1/C(=C/c2ccc(O)cc2)COc2ccc(O)cc21,8.89% (active),108%,104%,102%,,108%,98.5%,98.7%,103%,106%,94.8%,87.2%,51.6%,108%,86.1%,,97.3%
O=C(Nc1ccc(F)cc1F)c1cc(Cl)ccc1O,1.46% (active),10.6%,15.3%,16.6%,-11.2% (active),7.98% (active),9.26% (active),,-12.4% (active),,4.56% (active),14.5%,3.22% (active),23.1%,,5.33% (active),19.3%
COc1ccc(/C=C/C(=O)c2c(C)nc3ccccc3c2/C=C/c2ccccc2)cc1O,25.6%,30.9%,17.2%,61.9%,71.7%,13.6%,37.5%,,39.6%,,1.85% (active),19.4%,18.2%,82.4%,,35.6%,34.7%
NNC(=O)CNC(=O)Nc1n[nH]c(=S)s1,93%,104%,97.6%,117%,99.8%,108%,90.9%,,101%,116%,110%,102%,93.8%,106%,94.1%,100%,102%
Nc1ccc(C2c3ccccc3Oc3ccccc32)cc1,94%,102%,101%,105%,98.3%,96.4%,,100%,84.1%,109%,104%,101%,104%,117%,97.8%,103%,91.8%
CCCCCCc1cc2cc(-c3csc(/C=C/c4ccccc4)n3)c(=O)oc2cc1O,-1.82% (active),20%,81.7%,36.8%,47%,2.25% (active),3.39% (active),,5.5% (active),41.4%,-72.2% (active),1.96% (active),8.1% (active),-25.1% (active),12%,15.8%,37.2%
O=C1/C=C/[C@@H](O)[C@@H]2C[C@@H](O)C[C@H]2/C=C/CCCCO1,-39.2% (active),12.5%,36.6%,20.9%,13%,-31.3% (active),23.3%,9.26% (active),-11.1% (active),45.3%,23.5%,-33.7% (active),-48% (active),6.82% (active),0.136% (active),-51.1% (active),
CCCCc1c(CCC)c(=N)c2ccccc2n1C,29.9%,65.5%,99.6%,73.4%,99.1%,90.9%,122%,85.4%,85.9%,88.1%,64.9%,59%,50.2%,107%,,77.2%,
O=C(Nc1ccc(-c2nc3cc4ccccc4cc3[nH]2)cc1)c1cccc(Br)c1,23%,7.87% (active),73.7%,63.7%,43.8%,25.9%,83.5%,,54%,47.9%,30%,26.9%,27.5%,33.1%,64.6%,39.8%,33.2%
Nc1n[nH]c2ccc([C@@H]3Nc4ccc5[nH]ncc5c4[C@H]4[C@H]5CCC(C5)[C@H]43)cc12,17.4%,24.3%,34.9%,47.6%,50.6%,-10.1% (active),5.8% (active),,73.6%,,-7.49% (active),22.2%,18.7%,26.2%,9.49% (active),11.5%,24.2%
O=C1CCC(N2C(=O)c3cccc(NCCCCCCOc4ccc(Nc5nccc(Nc6ccccc6)n5)cc4)c3C2=O)C(=O)N1 (stereo not drawn),38.5%,77.8%,109%,64.6%,,78.8%,98.2%,79.2%,39.5%,65.1%,75.9%,91%,66.8%,98.4%,77.6%,88.5%,72.5%
